In PubChem BioAssay:
Where “and” joins values, the source holds several entries; their conditions need not be identical. Equal values may be shown once. Calls of active or inactive are those of the source.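 Rule for the calls, unless noted: active = compounds whose cell count with miR-34 switched on is under 0.7 times the count with it off; inactive = the rest.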

Tests used:
[1] = system: Aerobactin synthetase IucA (Klebsiella pneumoniae); experiment: IucA aerobactin synthetase inhibitors, biochemical, Tocris library, absorbance (AID 1345561; call rule not given here;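 note: 100% = enzyme without compound and 0% = no enzyme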); details: purified IucA enzyme assay, absorbance (OD) read-out; stronger effect = lower value;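 tested at 8 µM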
[2] = sensitizers of A549 cells to miR-34 induction, primary screen, imaging, A549 dox-inducible miR-34, nuclei and caspase counts (AID 1347080); details: A549 miR-34 inducible, Hoechst nuclei count, 48 h
[3] = viability rescue of complex I mutant cybrids, primary screen, cell-based, galactose medium, ATP luminescence (AID 1645843;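 active = z-score of at least 1.8 in each of two replicates, scored against plate mean and spread of sample wells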;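 note: positive z means more ATP and so rescue of galactose-driven cybrid death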); details: complex I mutant cybrid cells, 72 h, stronger effect = higher value
[4] = stronger effect = lower value, cell number ratio, induced over uninduced
[5] = measured here: relative caspase fold change +Dox/-Dox
[6] = measured here: total cells with miR-34 induction, stronger effect = lower value
[7] = measured here: total cells without miR-34 induction

In the case of `COc1cc([C@@H]2c3cc4c(cc3C(OC3OC5COC(C)OC5C(O)C3O)C3COC(=O)[C@@H]32)OCO4)cc(OC)c1O` (stereo partly specified), the remaining activity [1] is reported as 116% (inactive), the fold change [2, 4] is reported as 1.07 (inactive) and the fold change [2, 5] is reported as 0.575. The cell count [2, 6] was 4900, the cell count [2, 7] was 4590 and the z-score [3] was -0.765 (inactive).

In the case of `O=C(O)Cc1cc2ccccc2nc1C(=O)O`, the remaining activity [1] is reported as 129% (inactive), the fold change [2, 4] is reported as 0.938 (inactive) and the fold change [2, 5] is reported as 1.06. For the same compound, the cell count [2, 6] was 8250, the cell count [2, 7] was 8790 and the z-score [3] was 0.145 (inactive).

For `C/C=C1/C(=O)C[C@H]2[C@@H]3CCC4=CC(=O)CC[C@]4(C)[C@H]3CC[C@]12C`, the remaining activity [1] was 104% (inactive), the fold change [2, 4] was 0.844 (inactive) and the fold change [2, 5] was 3.69. The cell count [2, 6] was 6570, the cell count [2, 7] was 7790 and the z-score [3] was -0.33 (inactive).

For `CN=C1C=C2C(=NC=NC2=Nc2cccc(Br)c2)C=N1`, the remaining activity [1] was 82.7% (inactive), the fold change [2, 4] was 0.699 (active) and the fold change [2, 5] was 1.7. The cell count [2, 6] was 942, the cell count [2, 7] was 1350 and the z-score [3] was -0.675 (inactive).

For `O=C(Nc1ccc(C(F)(F)F)cn1)N1CCN(c2ncccc2C(F)(F)F)CC1`, the remaining activity [1] was 86.8% (inactive), the fold change [2, 4] was 0.952 (inactive) and the fold change [2, 5] was 1.39. For the same compound, the cell count [2, 6] was 6230, the cell count [2, 7] was 6540 and the z-score [3] was -0.475 (inactive).

In the case of `Clc1ccccc1CNCC1CCC(CNCc2ccccc2Cl)CC1` (stereo unspecified), the remaining activity [1] is reported as 103% (inactive), the fold change [2, 4] is reported as 0.98 (inactive) and the fold change [2, 5] is reported as 0.883. The cell count [2, 6] was 7550, the cell count [2, 7] was 7700 and the z-score [3] was -0.795 (inactive).

With `O=c1[nH]ccc2c(S(=O)(=O)N3CCCNCC3)cccc12` the remaining activity [1] was 105% (inactive), the fold change [2, 4] was 0.922 (inactive) and the fold change [2, 5] was 0.813. For the same compound, the cell count [2, 6] was 9480, the cell count [2, 7] was 10300 and the z-score [3] was -0.145 (inactive).

With `CN(Cc1ccccc1)C(=O)[C@H](Cc1ccc2ccccc2c1)NC(=O)[C@@H]1CCCN1C(=O)Nc1ccccc1[N+](=O)[O-]` the remaining activity [1] was 123% (inactive), the fold change [2, 4] was 0.972 (inactive) and the fold change [2, 5] was 1.17. The cell count [2, 6] was 5700, the cell count [2, 7] was 5860 and the z-score [3] was 1.83 (active).

For `COc1ccc2cccc(N3CCN(CCNC(=O)c4ccc(F)cc4)CC3)c2c1`, the remaining activity [1] was 104% (inactive), the fold change [2, 4] was 0.924 (inactive) and the fold change [2, 5] was 0.854. The cell count [2, 6] was 7720, the cell count [2, 7] was 8360 and the z-score [3] was -0.77 (inactive).

For `CC(C)N1Cc2cc(S(C)(=O)=O)ccc2N(CCN2CC=C(c3c[nH]c4cc(F)ccc34)CC2)S1(=O)=O`, the remaining activity [1] was 110% (inactive), the fold change [2, 4] was 0.929 (inactive) and the fold change [2, 5] was 1.15. For the same compound, the cell count [2, 6] was 6990, the cell count [2, 7] was 7530 and the z-score [3] was 0.12 (inactive).

With `OC[C@H]1NC[C@@H](O)[C@@H](O)[C@@H]1O` the remaining activity [1] was 123% (inactive), the fold change [2, 4] was 0.958 (inactive) and 0.973 (inactive) and the fold change [2, 5] was 0.787 and 0.709. For the same compound, the cell count [2, 6] was 4950 and 9630, the cell count [2, 7] was 5160 and 9890 and the z-score [3] was -0.17 (inactive).

With `Cc1cc(C(=O)O)sc1C(N)C(=O)O` (stereo unspecified) the remaining activity [1] was 83.4% (inactive), the fold change [2, 4] was 0.995 (inactive) and the fold change [2, 5] was 1.22. The cell count [2, 6] was 8770, the cell count [2, 7] was 8820 and the z-score [3] was 0.285 (inactive).

In the case of `CSc1cc2c(cc1C(F)(F)F)N(C(=O)Nc1cccnc1)CC2`, the remaining activity [1] is reported as 112% (inactive), the fold change [2, 4] is reported as 0.921 (inactive) and the fold change [2, 5] is reported as 0.728. For the same compound, the cell count [2, 6] was 9460, the cell count [2, 7] was 10300 and the z-score [3] was 0.05 (inactive).

In the case of `COc1ccc(NC(=O)c2ccc(-c3ccc(-c4noc(C)n4)cc3C)cc2)cc1OCCN(C)C`, the remaining activity [1] is reported as 128% (inactive), the fold change [2, 4] is reported as 1.2 (inactive) and the fold change [2, 5] is reported as 1.18. For the same compound, the cell count [2, 6] was 1160, the cell count [2, 7] was 962 and the z-score [3] was -0.765 (inactive).

With `O=[N+]([O-])c1ccccc1S(=O)(=O)NCC1CCC(CNCC2CCc3ccccc3C2)CC1` (stereo unspecified) the remaining activity [1] was 97.1% (inactive), the fold change [2, 4] was 0.747 (inactive) and the fold change [2, 5] was 1.77. For the same compound, the cell count [2, 6] was 2050, the cell count [2, 7] was 2740 and the z-score [3] was -0.675 (inactive).

In the case of `CC1(C)Oc2ccc(C#N)cc2[C@H](N2CCCC2=O)[C@H]1O` (racemic), the remaining activity [1] is reported as 116% (inactive), the fold change [2, 4] is reported as 0.905 (inactive) and the fold change [2, 5] is reported as 1.25. The cell count [2, 6] was 8970, the cell count [2, 7] was 9900 and the z-score [3] was 0.155 (inactive).

In the case of `CCCCCCCNS(=O)(=O)c1cccc2c(Cl)cccc12`, the remaining activity [1] is reported as 95% (inactive), the fold change [2, 4] is reported as 0.865 (inactive) and the fold change [2, 5] is reported as 0.629. The cell count [2, 6] was 8130, the cell count [2, 7] was 9410 and the z-score [3] was -0.5 (inactive).

In the case of `O=C(O)c1cc(Oc2ccc([N+](=O)[O-])cc2)cc(Oc2ccc([N+](=O)[O-])cc2)c1`, the remaining activity [1] is reported as 113% (inactive), the fold change [2, 4] is reported as 0.979 (inactive) and the fold change [2, 5] is reported as 0.988. For the same compound, the cell count [2, 6] was 8410, the cell count [2, 7] was 8600 and the z-score [3] was 1.39 (inactive).

In the case of `Cc1c(C(=O)NC2CCCCC2)sc2nc3ccc(N)cc3n12`, the remaining activity [1] is reported as 120% (inactive), the fold change [2, 4] is reported as 0.889 (inactive) and the fold change [2, 5] is reported as 1.46. The cell count [2, 6] was 5970, the cell count [2, 7] was 6720 and the z-score [3] was -0.625 (inactive).

With `Cc1ccc(/C=C2\CNC/C(=C\c3ccc(C)cc3)C2=O)cc1` the remaining activity [1] was 95.5% (inactive), the fold change [2, 4] was 0.9 (inactive) and the fold change [2, 5] was 0.964. For the same compound, the cell count [2, 6] was 500, the cell count [2, 7] was 556 and the z-score [3] was -0.645 (inactive).

In the case of `Cc1ccccc1N=C(N)Nc1ccccc1C`, the remaining activity [1] is reported as 93.4% (inactive), the fold change [2, 4] is reported as 0.944 (inactive) and the fold change [2, 5] is reported as 0.72. For the same compound, the cell count [2, 6] was 8710, the cell count [2, 7] was 9220 and the z-score [3] was -0.035 (inactive).
